PubChem BioAssay AID2535 (National Center for Advancing Translational Sciences (NCATS), 2010)
Activity calls are given as the source filed them. The call rests on the fitted dose curve; in most records, active means well fitted curve in the direction sought with a large enough effect; inconclusive means small, poorly fitted or top-dose-only effect, or effect the other way, or another doubt; inactive means no such curve, though single readings can be large or run the other way.

The compounds below were run against Pyruvate kinase PKLR (Homo sapiens) (UniProt P30613) (assay: Secondary Concentration-Response Assay for Activators of Human Liver Pyruvate Kinase: for Probe SAR). Conditions: purified hPK-L, ATP production, Kinase-Glo luminescence; series mostly up to 58.3 µM.
Pyruvate kinase PKLR (Homo sapiens), sequence (P30613 whole entry, looked up): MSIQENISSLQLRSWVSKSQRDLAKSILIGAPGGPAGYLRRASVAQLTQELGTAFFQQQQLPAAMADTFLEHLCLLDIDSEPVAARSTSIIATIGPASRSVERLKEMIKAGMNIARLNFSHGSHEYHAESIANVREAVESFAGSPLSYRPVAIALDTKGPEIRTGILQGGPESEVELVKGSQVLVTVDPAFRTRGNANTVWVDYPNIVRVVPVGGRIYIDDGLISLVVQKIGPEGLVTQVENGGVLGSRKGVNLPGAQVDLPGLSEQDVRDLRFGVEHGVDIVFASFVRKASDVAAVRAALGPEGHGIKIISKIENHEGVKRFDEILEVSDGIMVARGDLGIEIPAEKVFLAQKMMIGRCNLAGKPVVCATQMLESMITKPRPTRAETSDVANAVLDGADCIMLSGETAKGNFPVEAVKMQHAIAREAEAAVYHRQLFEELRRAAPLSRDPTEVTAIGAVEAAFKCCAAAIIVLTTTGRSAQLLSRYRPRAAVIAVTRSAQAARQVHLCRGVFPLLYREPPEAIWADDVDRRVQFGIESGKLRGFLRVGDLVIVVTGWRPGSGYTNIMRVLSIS
Summary of the method: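 Purified human liver pyruvate kinase (0.1 nM) incubated 1 h at room temperature with compound, 0.5 mM PEP and 0.1 mM ADP in imidazole buffer pH 7.2; ATP formed read by Kinase-Glo luminescence, normalized to uninhibited wells.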

outcome, inactive:
Cc1ccc(NS(=O)(=O)c2ccc3c(c2)CC(=O)N3C)cc1C
O=S1(=O)N=C(Oc2ccccc2)c2ccccc21
CC(=O)Nc1ccc(S(=O)(=O)Nc2ccc(C)c(C)c2)cc1
CCCCN1C(=O)c2ccccc2C1=O
O=S1(=O)N=C(Oc2cccc(Cl)c2)c2ccccc21
O=C1c2ccccc2C(=O)N1c1cccc2ncccc12
Cc1ccc(NS(=O)(=O)c2ccc(F)cc2)cc1C
Cc1ccc(NS(=O)(=O)c2ccc3[nH]c(=O)[nH]c3c2)cc1C
Cc1ccc(NS(=O)(=O)c2cc3c(cc2N(C)C)CCC(=O)N3)cc1C
O=C1CCc2cc(S(=O)(=O)Nc3ccc(Cl)c(Cl)c3)c(F)cc2N1
Cc1ccc(Nc2c(-c3ccc(C)s3)nc3cccc(C)n23)cc1
Cc1ccc(-c2nc3ccccn3c2Nc2ccccc2C)o1
O=C1c2ccccc2C(=O)N1c1cccnc1
Cc1ccc(NS(=O)(=O)c2ccc3c(c2)CCC(C)(C)O3)cc1C
N#Cc1cccc(NS(=O)(=O)c2ccc3c(c2)CCC(=O)N3)c1
Cc1ccc(NS(=O)(=O)c2ccc3c(c2)CCC(=O)N3)cc1F
O=C1CCc2cc(S(=O)(=O)Nc3cccc(-c4ccccc4)c3)ccc2N1
O=C1c2ccccc2C(=O)N1c1cccc2ccncc12
Cc1ccc(C)c(OC2=NS(=O)(=O)c3ccccc32)c1
O=C1CCc2cc(S(=O)(=O)Nc3ccc(Cl)cc3)ccc2N1
Cc1cccc(NS(=O)(=O)c2ccc3c(c2)CCC(=O)N3)c1
Cc1ccc(NS(=O)(=O)c2cc3c(cc2-c2ccco2)NC(=O)CO3)cc1C
Cc1ccc(N[S+](=O)([O-])c2cc3c(cc2CCc2ccccc2)NC(=O)CO3)cc1C
O=C1CCc2cc(S(=O)(=O)Nc3cccc4ccccc34)ccc2N1
Cc1ccc(NS(=O)(=O)c2ccc(N3CCCC3=O)cc2)cc1C
Cc1ccc(NC(=O)c2ccc3c(c2)CCC(=O)N3)cc1C
COc1cccc(OC2=NS(=O)(=O)c3ccccc32)c1
Cc1ccc(NS(=O)(=O)c2cc3c(cc2N2CCCCC2)NC(=O)CC3)cc1C
CN(C)c1cccc(S(=O)(=O)N2CCN(S(=O)(=O)c3ccc4c(c3)OCCO4)CC2)c1
Cc1ccc(NS(=O)(=O)c2ccc3c(c2)CCN(C(=O)C(F)(F)F)C3)cc1C
Cc1ccc(NS(=O)(=O)c2ccc3c(c2)CCO3)cc1C
Cc1ccc(Cl)cc1NS(=O)(=O)c1cc2c(cc1F)NC(=O)CC2
